Out of some 390,000 compounds screened, about 4,000 (1%) were called active. About 7% were inconclusive and are not listed. Many of the other results were omitted from the sample, so actives are more common in it than they were. Unmarked numbers belong to inactive results. Calls come from the whole dose curve; as a rule, active = well fitted inhibition curve with a large enough effect; inconclusive = small, poorly fitted or top-dose-only effect, or another doubt; inactive = no such curve, though single readings can be large or run the other way.
Potency is the fitted concentration of half-maximal effect.

Chain of DNA polymerase iota (Homo sapiens) (Q9UNA4 whole entry, looked up): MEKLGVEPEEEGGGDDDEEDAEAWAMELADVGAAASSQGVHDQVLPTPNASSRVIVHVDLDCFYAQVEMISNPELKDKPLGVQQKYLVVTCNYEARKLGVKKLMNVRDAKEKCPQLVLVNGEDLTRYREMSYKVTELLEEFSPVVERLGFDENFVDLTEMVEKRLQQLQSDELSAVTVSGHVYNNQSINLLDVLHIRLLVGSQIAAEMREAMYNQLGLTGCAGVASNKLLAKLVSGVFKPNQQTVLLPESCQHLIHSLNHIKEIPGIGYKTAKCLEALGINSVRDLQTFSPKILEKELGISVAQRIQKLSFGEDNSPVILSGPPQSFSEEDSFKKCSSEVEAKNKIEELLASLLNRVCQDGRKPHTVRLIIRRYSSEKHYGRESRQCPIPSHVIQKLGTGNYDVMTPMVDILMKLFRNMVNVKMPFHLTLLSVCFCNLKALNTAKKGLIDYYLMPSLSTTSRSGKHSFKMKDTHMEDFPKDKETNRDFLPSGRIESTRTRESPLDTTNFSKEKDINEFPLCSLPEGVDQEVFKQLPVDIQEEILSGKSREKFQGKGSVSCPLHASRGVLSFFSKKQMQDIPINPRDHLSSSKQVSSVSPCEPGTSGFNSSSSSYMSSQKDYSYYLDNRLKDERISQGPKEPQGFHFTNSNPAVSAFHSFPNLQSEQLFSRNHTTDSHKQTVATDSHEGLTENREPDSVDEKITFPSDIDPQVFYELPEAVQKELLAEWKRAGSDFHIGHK

The assay has as its target DNA polymerase iota (Homo sapiens) (UniProt Q9UNA4). Briefly: qHTS for Inhibitors of Polymerase Iota. To be noted: Pol iota fluorescent replication assay, 10 min; series mostly up to 115 µM; activity, negative = inhibition: at the top concentration. In short, it runs like this:
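Pol iota at 10 nM preincubated 15 min with compounds at room temperature; reaction started with fluorescent substrate, 50 nM final. Fluorescence read kinetically at 0 and 10 min; buffer-only wells as negative control.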
As for `C=CCc1cccc(/C=N/NC(=O)COc2ccc(-n3cnnn3)cc2)c1O`, the “activity, negative = inhibition” value was 27.2%.

With `CN(Cc1ccccc1)S(=O)(=O)c1nnc(NC(=O)c2ccccc2F)s1`, the “activity, negative = inhibition” value is 1.73%.

For `CC(C)(C)c1ccc(C(=O)C[N+]2(C)CCCc3ccccc32)cc1` (centres undefined), the Potency is 79.4 µM (active).

In the case of `COc1ccc(NC(=O)c2ccc3oc(=O)c(S(=O)(=O)c4ccc(F)cc4)cc3c2)c(OC)c1`, the “activity, negative = inhibition” value was 18.3%.

For `COc1ccc(Cl)cc1S(=O)(=O)N1CCN(CC(=O)C(C)(C)C)CC1`, the “activity, negative = inhibition” value was -2.4%.

For the molecule `COC(=O)c1cc(NC(=O)c2cnc(SC)nc2-c2ccccc2)cc(C(=O)OC)c1`, the “activity, negative = inhibition” value was 29.1%.

Turning to `O=C(COC(=O)c1cc(S(=O)(=O)N2CCOCC2)ccc1Cl)NCCc1ccccc1`, the “activity, negative = inhibition” value is 45.3%.

Regarding `CN(Cc1ccccc1)c1ncnc2onc(-c3ccc(F)cc3)c12`, the “activity, negative = inhibition” value was -14.9%.

As for `CN1CCN(C(=O)c2ccc(NS(=O)(=O)c3ccccc3)cc2)CC1`, the “activity, negative = inhibition” value is 20.4%.

For the molecule `CCc1ccc2nc3sc(C(=O)Nc4nnc(CC)s4)c(N)c3cc2c1`, the Potency is 22.4 µM (active).

Regarding `COc1ccc(CCNC(=O)COC(=O)c2cnc(Cl)c(Cl)c2)cc1`, the “activity, negative = inhibition” value was 28%.

Regarding `O=C(c1cc2ccccc2s1)N1CCN(c2ccccn2)CC1`, the “activity, negative = inhibition” value was 29.9%.

With `Cc1ccnc(-n2sc3ccccc3c2=O)n1`, the Potency was 25.1 µM (active).

As for `Cc1nc2ccc(S(=O)(=O)NC(C(=O)NCc3ccccc3Cl)C(C)C)cc2s1` (centres undefined), the “activity, negative = inhibition” value is 66.7%.

`COc1ccc2c(c1)c(=Cc1ccc(N(C)C)cc1)c1cc(-c3ccccc3)[n+](C)n12`: the Potency is 39.8 µM (active).

For `Cc1ccsc1C(=O)NCCc1ccco1`, the Potency is 39.8 µM (active).

For the molecule `O=S(=O)(NCc1ccco1)c1cnc(Cl)c(Cl)c1`, the “activity, negative = inhibition” value is -22.2%.

With `Cc1ccc(N(CC(=O)NCC(C)c2ccccc2)S(=O)(=O)N(C)C)cc1` (centres undefined), the “activity, negative = inhibition” value is 18%.

Turning to `CN(C(=O)COC(=O)c1cc(-c2ccco2)nc2ccccc12)C1CCS(=O)(=O)C1` (centres undefined), the Potency is 3.55 µM (active).

Consider `C=CCn1c(SCC(=O)NCC2CCCO2)nc2sc(C)c(C)c2c1=O` (centres undefined), for which the “activity, negative = inhibition” value was 22.8%.

Take `O=C(OCc1cc(=O)n2nc(C3CC3)sc2n1)c1ccccc1Cl`: the “activity, negative = inhibition” value is 0.645%.

Consider `O=C(O)CSCC(=O)Nc1ccc(C(F)(F)F)cc1`, for which the “activity, negative = inhibition” value was 47.7%.

Consider `COc1cc(OC)cc(-c2nc3nc(C)c(CCC(=O)Nc4ccc(C)cc4)c(C)n3n2)c1`, for which the “activity, negative = inhibition” value was 25.1%.

In the case of `O=C(COC(=O)c1ccccc1C(=O)N1CCN(c2ccccc2)CC1)NCc1ccccc1`, the “activity, negative = inhibition” value was 151%.

Regarding `C(=Nc1ccc(/C=C/c2ccnc3ccccc23)cc1)Nc1ccc(/C=C/c2ccnc3ccccc23)cc1`, the “activity, negative = inhibition” value is 3.51%.

With `O=C(CCCOc1ccccc1)NCc1ccco1`, the “activity, negative = inhibition” value is 13.6%.

In the case of `Cc1cc(/C=C2\SC(=O)N(C)C2=O)c(C)n1-c1cccc(C(=O)O)c1`, the Potency was 17.8 µM (active).

Turning to `CN(c1ccccc1)S(=O)(=O)c1ccc(Cl)c(C(=O)OCC(=O)N2CCOCC2)c1`, the “activity, negative = inhibition” value was 166%.

For `CCOc1ccc(CNC(=O)C2CCN(c3nnc(-n4cccc4CNc4ccc(C)cc4)s3)CC2)cc1OC`, the “activity, negative = inhibition” value was -0.133%.

Take `CCCc1cc(=O)oc2c(C)c(OCC(=O)NCc3ccccn3)ccc12`: the “activity, negative = inhibition” value was -18.4%.

With `Cc1noc(C)c1S(=O)(=O)Nc1ccc(C(=O)O)cc1`, the “activity, negative = inhibition” value was -10.9%.

With `Cc1cc(=O)n2[nH]c(-c3sccc3-n3c(C)ccc3C)cc2n1`, the Potency is 20 µM (active).

With `O=C(OCN1C(=O)c2ccccc2C1=O)/C(=C\c1ccco1)NC(=O)c1ccccc1`, the “activity, negative = inhibition” value was -18.1%.

Take `CCCOc1ccc(Cn2c(O)cc(=O)[nH]c2=O)cc1`: the Potency was 22.4 µM (active).

For `Cc1ccc(Cn2c(=O)n(-c3ccc(C)cc3)c(=O)c3c2c2cc(C)ccc2n3C)cc1`, the “activity, negative = inhibition” value is 1.68%.

Regarding `COc1ccc(N2CCN(Cc3nc4c(c(=O)[nH]c(=O)n4C)n3Cc3ccc(Cl)cc3)CC2)cc1`, the “activity, negative = inhibition” value is 25.9%.

As for `CCc1nn(CC(=O)N2CCN(CC)CC2)c(=O)c2cccn12`, the “activity, negative = inhibition” value is -19.7%.

For `COC(=O)c1ccc2c(c1)N(CC(=O)Nc1ccc(C)c(C)c1)C(=O)c1ccccc1S2`, the “activity, negative = inhibition” value is 9.94%.

On to `COc1ccc(CNC(=O)c2cc3c(-c4ccccc4F)nn(C)c3s2)c(OC)c1`, for which the “activity, negative = inhibition” value is -0.744%.

As for `COc1cccc(N=C2SC(C(=O)Nc3cccc(Cl)c3)CC(=O)N2C)c1` (centres undefined), the “activity, negative = inhibition” value is -6.41%.

For the molecule `CC(C)(C)OC(=O)N1CCC(c2c(C(=O)NCc3ccccn3)cnn2-c2ccc(F)cc2)CC1`, the “activity, negative = inhibition” value was 23.8%.

As to `S=c1[nH]c(=S)c2n[nH]nc2[nH]1`, the “activity, negative = inhibition” value is 21.1%.

For `COc1ccc(C)cc1NC(=O)C(=O)NCCc1sc(-c2cccc(C)c2)nc1C`, the “activity, negative = inhibition” value was 32%.

With `CCCn1c2ccccc2c2cnn(CC(=O)N3CCCC(C(=O)OCC)C3)c(=O)c21` (centres undefined), the “activity, negative = inhibition” value was 2.71%.

As for `COc1ccc(OCC(=O)Nc2cccc(C(=O)OCc3cc(=O)n4nc(C)sc4n3)c2)cc1`, the Potency is 89.1 µM (active).

In the case of `CCOc1ccccc1CNC(=O)Nc1cn(CC(C)C)c(=O)c2ccccc12`, the Potency is 39.8 µM (active).

Regarding `Cc1cccc(C)c1NC(=O)COC(=O)c1ccccc1O`, the “activity, negative = inhibition” value is 86.2%.

Turning to `CC(C)(C)c1ccc(C(=O)C[n+]2cccc3cc(Cl)ccc32)cc1`, the “activity, negative = inhibition” value was 25.7%.

On to `Cc1c(Cl)cccc1NC(=O)C1CCCN(C(=O)c2cnn(-c3ccccc3)c2-n2cccc2)C1` (centres undefined), for which the “activity, negative = inhibition” value was 27.3%.

`Cc1ccc(OCC(=O)NCCCNC(=O)c2cccnc2)cc1C`: the “activity, negative = inhibition” value is -14.2%.

In the case of `O=c1ccc2c(-c3ccccc3S(=O)(=O)O)c3ccc(O)c(O)c3oc-2c1O`, the Potency is 1.12 µM (active).

`CC1CCCCN1S(=O)(=O)c1ccc(F)c(C(=O)Nc2ccccc2C(F)(F)F)c1` (centres undefined): the “activity, negative = inhibition” value was 13.6%.

Consider `CC(C)Nc1nnc(SCC(=O)c2c[nH]c3ccccc23)s1`, for which the “activity, negative = inhibition” value is 16.3%.

`Cn1c(N)c(C(=O)COC(=O)c2ccccc2NCc2ccco2)c(=O)n(C)c1=O`: the “activity, negative = inhibition” value is 15.1%.

The values above are taken from PubChem BioAssay AID588590 (National Center for Advancing Translational Sciences (NCATS), 2011).
